# Test results as given in PubChem BioAssay (NCI).
# The panel holds about 79,000 compounds, 15% with a hit somewhere; the sample as a whole holds those more often. Unmarked numbers belong to inactive results. Activity calls are given as the source filed them. No stated cut-off is given here; in the data, active means growth inhibition above about 70%; inactive means the rest. Where a SMILES comes first, the peptide text is derived from it. [ ]: non-standard residue; d: D form. ΔPro = O=C(O)[CH]1C=CCN1
# How the values were obtained:
# [1] = NCI Yeast Anticancer Drug Screen. Data for the rad50 strain (AID 155);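 further: 0% = growth of vehicle-only cultures of the same strain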; conditions: S. cerevisiae rad50 strain growth inhibition; at 50.0 µM; hits give high values
# Procedure, shortened: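 Cells are treated with compound, grown, and their growth is then scored against vehicle-only cultures of the same repair-deficient yeast strain.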
# [2] = NCI Yeast Anticancer Drug Screen. Data for the mec2-1 strain (AID 157); conditions: S. cerevisiae mec2-1 strain, at 50.0 µM, hits give high values
# Procedure, shortened: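 mec2-1 yeast strain, carrying an alteration in DNA damage repair or cell cycle control, was exposed to compounds; growth inhibition was measured relative to vehicle-treated controls.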
# [3] = NCI Yeast Anticancer Drug Screen. Data for the sgs1 mgt1 strain (AID 161);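 further: 0% = growth of cultures given vehicle only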; conditions: S. cerevisiae sgs1 mgt1 strain, at 50.0 µM, hits give high values
# Procedure, shortened: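 Percent growth inhibition was derived by comparing compound-exposed mutant yeast with vehicle-exposed cultures. The strain carries alterations in DNA damage repair.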
# [4] = NCI Yeast Anticancer Drug Screen. Data for the cln2 rad14 strain (AID 165);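 further: 0% = growth equal to vehicle treated cultures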; conditions: S. cerevisiae cln2 rad14 strain, at 50.0 µM, hits give high values
# Procedure, shortened: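 Yeast carrying cln2 and rad14 alterations (cell cycle control and DNA damage repair) were exposed to compounds. Growth inhibition was measured against vehicle-treated controls.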
# [5] = NCI Yeast Anticancer Drug Screen. Data for the bub3 strain (AID 167); conditions: S. cerevisiae bub3 mutant strain, at 50.0 µM, hits give high values
# Procedure, shortened: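 Part of a panel of yeast mutants defective in DNA damage repair or cell cycle regulation. Each strain is grown with compound, and inhibition is calculated relative to solvent-treated cultures.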
# [6] = NCI Yeast Anticancer Drug Screen. Data for the mlh1 rad18 strain (AID 175); conditions: S. cerevisiae mlh1 rad18 strain growth inhibition; at 50.0 µM; hits give high values
# Procedure, shortened: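 Growth inhibition of the yeast strain was measured after compound exposure and expressed relative to vehicle-treated controls. The strain carries defined defects in DNA damage repair.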
SMILES,growth inhibition [1],growth inhibition [2],growth inhibition [3],growth inhibition [4],growth inhibition [5],growth inhibition [6]
Nc1nc(Sc2ccc([N+](=O)[O-])c3nonc23)c2[nH]cnc2n1,17.1%,7.25%,-20.4%,17.2%,29.1%,34.6%
CCCCCCCCCCCCCCCCCC(=O)N/N=C/c1ccc(O)cc1,-22.3%,-12.4%,-16.2%,-61.2%,-6.2%,1.85%
COc1ccc(C2c3cc4c(cc3OC(C)(OC)C2C)OCO4)c(OC)c1OC (stereo unspecified),-1.5%,5.8%,-4.75%,-19%,-3.6%,22.1%
CCOC1CN=C(Nc2cccc3ccccc23)S1 (stereo unspecified),-51.6%,-33.3%,-27.9%,-2.65%,-34.4%,-29.8%
CC(C)=CCC1=C(O)c2ccccc2C(=O)C1=O,16.6%,5.15%,14.2%,0.4%,-4.25%,13.1%
Cc1nc(C(N)=S)sc1C(=O)CC(=O)C(=O)Nc1ccccc1[N+](=O)[O-],0.15%,-9%,10.8%,7%,17.4%,1.95%
NC(CSSCC(N)Cc1ccccc1)Cc1ccccc1 (stereo unspecified),-4.25%,-9.45%,-9.2%,14.8%,-27.5%,25.9%
Cc1nc2scc(C)c2c(=S)[nH]1,-0.85%,1.5%,6.75%,-38.9%,-11.8%,-2.45%
CCCCCCCCCCCCOC1OC(COC(C)=O)C(OC(C)=O)C(OC(C)=O)C1OC(C)=O (stereo unspecified) (tested in a mixture with another compound),-7.9%,-15.4%,-15.6%,-22.2%,-2.45%,-14.4%
CNC(=O)OCc1c(COC(=O)NC)c(-c2ccsc2)n2c1CCC2,17.5%,13.6%,37.1%,-5.6%,-22.4%,8.25%
CCCCN(CCCC)CC(O)c1cc(-c2cc(C(O)CN(CCCC)CCCC)c3ccccc3n2)nc2ccccc12 (stereo unspecified),50.9%,-8.2%,46.1%,-6.85%,5.3%,32.4%
O=C1NC(=NC2CCCCC2)C2(CCN(CCCC3(c4ccc(F)cc4)OCCO3)CC2)N1c1ccccc1,-18.8%,-17.2%,-6.3%,5%,-5%,-1.45%
OCC1OC(n2cc[nH]c2=S)C(O)C1O (stereo unspecified),8.5%,7.6%,-2.6%,4.45%,10.2%,-12.7%
COC(=O)c1ccncc1,-2.6%,2.95%,-2.8%,-35.8%,10.4%,-0.45%
CCN/C(C)=C\C(=O)OCC,-0.9%,8.95%,-0.65%,-17.2%,-9.95%,1.25%
COc1c2c(cc3c1C(=O)Cc1ccc4c(c1CN(C)CC3)OCO4)OCO2,7.15%,-3.4%,-1.15%,24.4%,8.95%,7.25%
CC(=O)OC1CC(O)C23COC(O)C1(C)C2CC(O)C1(C)C3C(=O)C(O)C2(C)C(c3ccoc3)CC3OC321 (stereo unspecified),-9.9%,2.75%,-11.3%,0.2%,-2.2%,-37.7%
Cn1ccc(=O)n(C)c1=O,-8.15%,-10.8%,2%,5.15%,5.05%,2.25%
O=C(Nc1ncnc2nc(-c3ccccc3)[nH]c12)c1ccccc1,-30.1%,-16.9%,-5%,-56.3%,-6.65%,5.95%
CC/C(=C/CO)c1ccccc1,46.5%,5.65%,17.6%,6.05%,10.8%,36.4%
OC1(c2ccccc2)CCCN(Cc2ccccc2)C1 (stereo unspecified),3.75%,7%,6.6%,-17.4%,14.6%,15.8%

SMILES,growth inhibition [1],growth inhibition [2],growth inhibition [3],growth inhibition [4],growth inhibition [5],growth inhibition [6]
O=C1C=CC(=O)N1C(c1ccccc1)(c1ccccc1)c1ccccc1,99% (active),99.7% (active),99.5% (active),99% (active),99.5% (active),99.5% (active)
Cc1cc(Cl)c(Cl)cc1NC(=O)c1ccccc1Cl,1.55%,-11.3%,4%,-9.25%,8.9%,-5.25%
Cc1ccc(C(C(=O)O)C(Cl)(Cl)Cl)cc1 (stereo unspecified),6.7%,-11%,-0.75%,0.7%,-6.45%,4.65%
O=C(O)C1C=CCN1C(=O)C1C=CCN1C(=O)C1C=CCN1 (stereo unspecified) (H-[ΔPro]-[ΔPro]-[ΔPro]-OH; configuration not given here),-68.7%,-38.6%,-25.5%,0.05%,0.25%,-31.5%
COc1ccc(/C=C(\CC(=O)c2ccc(Cl)cc2)C(=O)O)cc1,-21.5%,-8.85%,6.6%,-30.6%,1%,-5.8%
O=S1(=O)CCCCC1C(O)(c1ccccc1)c1ccccc1 (stereo unspecified),96% (active),94.2% (active),91.2% (active),95.5% (active),95.8% (active),96% (active)
CC1(C)CC(=O)C(/C(=N/NC(=S)NN)C(=O)Nc2nc3ccc([N+](=O)[O-])cc3s2)C(=O)C1,35.8%,20.2%,-15.2%,-26.9%,1%,16.4%
COc1ccc(-c2c(N)nc(=S)[nH]c2C(=O)O)cc1,-8.65%,9.85%,-9.15%,-21.2%,8.75%,-17.7%
O=C1OC2C(I)C3C(C4CCCCC4)C1C23 (stereo unspecified),8.3%,-3.85%,31.8%,17%,65.8%,7.7%
CCOC(=O)N1CCN(P(=O)(c2ccccc2)N2CCN(C(=O)OCC)CC2)CC1,7.35%,-28.4%,1.85%,-31.6%,-0.75%,9.85%
CSc1ccc(NC(=O)Nc2cccc(F)c2)cc1,-2.15%,11.9%,27.2%,-18.5%,42.5%,35.6%
CC1COC(c2ccc(Cl)cc2Cl)O1 (stereo unspecified),8.35%,-2.4%,-1.1%,1.25%,2.75%,-0.65%
COc1ccc2c(c1)OC(c1cccnc1)C(c1ccccc1)C2=O (stereo unspecified),-5.45%,-27.9%,17.9%,15.4%,16.1%,-0.05%
CCO/C=N/n1c(C(=O)NCCCOC)nc2ccccc2c1=O,-6.25%,-20.3%,7.4%,-5.6%,4.9%,1.75%
CCOC(=O)C1=C(NC(C)=O)Sc2ccccc2C1,27.9%,6.6%,1.8%,-19.3%,2.45%,25%
CC[O-].CC[O-].O=C([CH-]C(=O)c1ccccc1)CCCCCCCCC(=O)[CH-]C(=O)c1ccccc1.[Ti+4],-37.5%,-22.3%,5.1%,13.2%,2.85%,0.5%
O=C(O)c1c[nH]c2cc(OCc3ccccc3)ccc2c1=O,-4.1%,-44.4%,-45.5%,-7.15%,-21.1%,7.75%
CN(C)C(=O)c1ccc[n+](CC(=O)Nc2ccccc2)c1,0.7%,-3.85%,13.1%,-1.25%,4.05%,-4.4%
Cc1c(CO)[n+](=O)c2ccccc2n1[O-],30.4%,12.6%,0.45%,-22.6%,3.4%,21.7%
CC1=NN2C(c3ccc(Cl)cc3)=CSC2=NC(C)(C)C1,16.6%,-16.9%,-3.1%,5.8%,-8.6%,-13.2%
